Compound activity as filed in PubChem.
Giardia kill: Giardia lamblia killing; Giardia lamblia trophozoite viability; activity change, % at 7.66 µM, hits read low; 0.15% of 340,000 active; AID 540267; in the data active = activity change below about -80%; inconclusive = between about -30% and that limit;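 also: parasites exposed to compound for two days anaerobically before the ATP read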
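Trophozoites 100 cells/well + cpd; 48 hrs, 37 deg C, anaerobic. ATPLite 1-Step added, 15-30 min RT, luminescence read (ATP-based viability).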
HT1080 IDH1KD tx: HT-1080 IDH1 knockdown cell toxicity (counter line). HT-1080 IDH1 knockdown viability, ATP luminescence, 48 h. Potency, µM (doses to about 46.1 µM), hits mostly cytotoxic. 2% of 360,000 active. AID 686971
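IDH1KD HT-1080 cells, 750/well, RPMI + 5% FBS; compound pinned after 2 h settling; 48 h, 37 °C; CellTiter-Glo luminescence; % activity normalised to DMSO and no-cell wells; curves fitted, classed by r2 and efficacy.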
IL1B secr inh: blocks inflammasome-driven IL-1 beta release. 4.7% of 360,000 active. activity change, % at 57.5 µM. THP-1 LPS/ATP IL-1B secretion, AlphaLISA, 16 h; hits give low values; in the data active = activity change below about -50%; inconclusive = mostly about -30% to -49%
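Secreted IL-1B measured by AlphaLISA bead assay after 16 h compound exposure of THP-1 cells; compounds (final up to 57.5 uM) added 1 h before LPS (250 ng/mL) and ATP (1.25 mM) stimulation; lower signal means less secretion.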
TGFb SMAD3 inh: TGF-b pathway inhibition | Potency, µM (doses to about 46.1 µM), usual class: inhibitors | AID 588855 | HepG2 CAGA-GFP TGF-b/SMAD3 reporter, GFP fluorescence, 18 h; TGF-beta stimulated, 500 pg/mL final | 1.2% of 410,000 active; also: nearly all actives have a fitted effect of over 65% in size
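HEPG2 CAGA-GFP reporter cells (1000/well, DMEM with 1% FBS) received compounds, then recombinant TGF-beta at 500 pg/mL final for 18 hours at 37 degrees C. Per-cell GFP summed per well was normalised to unstimulated and stimulated DMSO controls before curve fitting.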
HT1080-NT tox: kills 2HG-producing HT-1080-NT fibrosarcoma cells; HT-1080-NT fibrosarcoma viability, CellTiter-Glo ATP luminescence, 48 h; Potency, µM (top dose mostly 46.1 µM), hits mostly cytotoxic; 1.6% of 360,000 active; AID 686970;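 also: NT is the 2HG producing partner of a matched IDH1 knockdown line; nearly all actives have a fitted effect of over 55% in size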
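Viability by CellTiter-Glo luminescence after 48 h compound exposure at 37C of HT-1080-NT cells (750/well, RPMI, 5% FBS). % activity scaled between DMSO wells and medium-only wells, then curve-fitted and categorized by curve class.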
HepG2 tox: counter-screen for TGF-b inhibitors: cytotoxicity in HepG2 cells; HepG2 CAGA-GFP viability, ATP luminescence, 18 h; AID 588856; Potency, µM (series often up to 46.1 µM), actives largely listed as cytotoxic; 0.76% of 410,000 active
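HepG2 CAGA-GFP cells (1000/well, DMEM with 1% FBS) received compound, then TGF-beta at 500 pg/mL final, and were incubated 18 hours at 37 degrees C. Viability was read by CellTiter-Glo luminescence. Media-only wells were set as complete cell-killing and DMSO as no toxicity.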
Large screens that a line does not name were inactive. Rows were chosen to be rich in hits. Some 6.5% of all compounds tested hit in one or more screens of this group. Unless noted, calls follow the shape of the dose curve; as a rule, active = well fitted curve in the direction sought with a large enough effect; inconclusive = small, poorly fitted or top-dose-only effect, or another doubt; inactive = no such curve, though single readings can be large; an effect the other way counts as inactive or inconclusive.

c1ccc(-c2cc3c(N4CCCC4)ncnc3s2)cc1	none
Cc1ccc(S(=O)(=O)Nc2ccc3cc([N+](=O)[O-])ccc3c2[N+](=O)[O-])cc1	HT1080 IDH1KD tx inconclusive, TGFb SMAD3 inh inconclusive, HT1080-NT tox 2.6µM
Oc1ccc2c(c1)OCC1(O)Cc3cc(O)c(O)cc3C21 (stereo not given)	none
Cc1cc(C(=O)OCC(=O)c2ccc(Cl)c([N+](=O)[O-])c2)c2cccc(C)c2n1	none
O=c1[nH]c(=O)n(C(c2ccccc2)(c2ccccc2)c2ccccc2)cc1N(CCO)CCO	IL1B secr inh -51
Cc1ccc(NC(=O)C(=O)NCC2OCCc3ccccc32)cc1 (stereo not given)	none
O=C(CN1CCSc2ccccc21)N1CCCCC1	none (no result: Giardia kill, HT1080 IDH1KD tx, IL1B secr inh, HT1080-NT tox)
COc1cc(/C=N/NC(=O)c2ccncc2)cc(OC)c1OC	none
CN1CCN(c2ccc(NC(=O)c3ccc(Oc4ccccc4)cc3)cc2)CC1	HT1080 IDH1KD tx inconclusive, IL1B secr inh -78, TGFb SMAD3 inh inconclusive, HT1080-NT tox 15µM
CCCCCCCCN1C(=O)[C@H](CC(=O)NCCC(C)C)C[C@@]2(C(=O)OC)CCCCC=C12	IL1B secr inh -60.0, HT1080-NT tox inconclusive (no result: Giardia kill, TGFb SMAD3 inh, HepG2 tox)
Cc1cc(C)c(NC(=O)CSc2nncn2-c2cccnc2)c(C)c1	TGFb SMAD3 inh inconclusive
CC1CC(C)CN(CC(=O)Nc2cc(S(=O)(=O)N3CCOCC3)ccc2N2CCCC2)C1 (stereo not given)	none
OC1CCN(c2cc(-c3ccccc3)nc3cc(-c4ccc(F)cc4)nn23)CC1	none
O=C(N/N=C/c1cccc2ccccc12)c1cccc(F)c1	IL1B secr inh -63.1
CN1CCN(c2ccc(C(F)(F)F)cc2NC(=O)Nc2ccccc2)CC1	IL1B secr inh -84.4, TGFb SMAD3 inh inconclusive, HT1080-NT tox inconclusive
CCS(=O)(=O)Nc1ccc(C2=NN(C(=O)c3ccco3)C(c3ccco3)C2)cc1 (stereo not given)	HT1080 IDH1KD tx 16µM, TGFb SMAD3 inh inconclusive, HT1080-NT tox inconclusive
COC(=O)c1scc(C)c1S(=O)(=O)Nc1ccc(C)cc1	HT1080 IDH1KD tx inconclusive, HT1080-NT tox inconclusive (no result: IL1B secr inh)
CCN(CC)CCOC(=O)c1ccc(N/C=C(/C#N)c2nc(-c3ccc(OC)cc3)cs2)cc1	TGFb SMAD3 inh inconclusive
CC/C(=N\Nc1ccc([N+](=O)[O-])cc1)c1ccccc1	IL1B secr inh -51, TGFb SMAD3 inh inconclusive
OC(Cc1ccccc1Br)c1ncc(-c2cccc(C(F)(F)F)c2)[nH]1 (stereo not given)	HT1080 IDH1KD tx 16µM, IL1B secr inh -61, TGFb SMAD3 inh inconclusive, HT1080-NT tox inconclusive (no result: Giardia kill)
CCc1cc(SC#N)cc(C)c1N	IL1B secr inh -93, TGFb SMAD3 inh inconclusive
CC(Oc1ccccc1)C(=O)N[C@@H]1C(=O)N2C(C(=O)O)C(C)(C)S[C@H]12 (stereo not given in full)	none (no result: Giardia kill, HT1080 IDH1KD tx, IL1B secr inh, HT1080-NT tox)
CN(CC(=O)Nc1ccc(Br)cc1)Cc1ccccc1	IL1B secr inh -81
C#CCOCCOCCOCCNc1nc(N2CCN(C(=O)CCCCCCCCCCNC(=O)[C@H](CCCCN)n3cc(C[C@@H](C)CC)nn3)CC2)nc(N2CCN(C(=O)CCCCCCCCCCNC(=O)[C@H](CCCCN)n3cc(C[C@@H](C)CC)nn3)CC2)n1	HT1080 IDH1KD tx inconclusive, IL1B secr inh -66, TGFb SMAD3 inh inconclusive, HT1080-NT tox inconclusive, HepG2 tox 10µM
CCCCOc1ccc(C(=O)Nc2ccc(-c3cc4ccccc4oc3=O)cc2)cc1	none (no result: Giardia kill, HT1080 IDH1KD tx, IL1B secr inh, HT1080-NT tox)
CCOC(=O)C1CCN(C(=O)CSc2c3c(nc4ccccc24)CCC3)CC1	IL1B secr inh -130.0, TGFb SMAD3 inh inconclusive
O=C(CNS(=O)(=O)c1ccc(Br)s1)N1CCN(c2ccccc2F)CC1	none (no result: Giardia kill, HT1080 IDH1KD tx, IL1B secr inh, HT1080-NT tox)
O=C(NCc1ccc(F)cc1)C1CCN(S(=O)(=O)c2ccc(Br)s2)CC1	none
COc1ccccc1CNC(=O)C1CCCCN1S(=O)(=O)c1ccccc1 (stereo not given)	none
Cc1ccc2nc(-c3ccccn3)[nH]c2c1	HT1080 IDH1KD tx 18µM, HT1080-NT tox inconclusive
Cc1ccccc1OCC(=O)N/N=C/c1ccc([N+](=O)[O-])o1	Giardia kill -93, HT1080 IDH1KD tx inconclusive, TGFb SMAD3 inh 18µM
S=C(NCC1CCCCC1)Nc1ccc(Oc2ccccc2)cc1	IL1B secr inh -77, TGFb SMAD3 inh inconclusive
CCCN(C(=O)c1cccs1)c1nnc(-c2ccncc2)s1	IL1B secr inh -50
Cc1ccc2c(c1)CCCN2C(=O)c1c(C)noc1C	none
CNC(=O)c1c(NC(=O)c2ccc(S(=O)(=O)N3CCCCC3C)cc2)sc2c1CCC2 (stereo not given)	none (no result: Giardia kill, HT1080 IDH1KD tx, IL1B secr inh, HT1080-NT tox)
COc1ccc(-c2ccc(C(=O)NCCc3ccccc3)c3occc23)c(C)c1	HT1080 IDH1KD tx inconclusive, HT1080-NT tox inconclusive (no result: Giardia kill)
CCCCCC(=O)Nc1ccc2oc(-c3cccnc3)nc2c1	none
OC1(c2ccc(Cl)cc2)CCN(Cc2cn[nH]c2-c2ccccc2)CC1	HT1080 IDH1KD tx inconclusive, IL1B secr inh -53, TGFb SMAD3 inh inconclusive, HT1080-NT tox inconclusive
Cn1c(=O)cc(SCC(=O)NCc2ccc(F)cc2)c2ccc(Cl)cc21	none (no result: Giardia kill, HT1080 IDH1KD tx, IL1B secr inh, HT1080-NT tox)
O=C(CCSc1nnc2ccc3ccccc3n12)Nc1ccc(F)cc1	HT1080 IDH1KD tx inconclusive, HT1080-NT tox inconclusive
CCCC1(c2ccccc2)NC(=O)N(CC(=O)Nc2sc(-c3ccccc3)cc2C(=O)OCC)C1=O (stereo not given)	HT1080 IDH1KD tx 12µM, HT1080-NT tox 16µM
CN1CCN(c2ccc(C(=O)c3ccc(Br)cc3)cc2[N+](=O)[O-])CC1	HT1080 IDH1KD tx inconclusive, IL1B secr inh -220
COc1cc(NC(=O)c2ccc(Cl)cc2Cl)ccc1-c1cc2ccccc2oc1=O	HT1080 IDH1KD tx inconclusive, TGFb SMAD3 inh 13µM, HT1080-NT tox inconclusive, HepG2 tox 11µM
CCOC(=O)C1(CCc2ccccc2)CCN(Cc2ccc(OC)cc2)CC1	none
Cc1cc(SCC(=O)Nc2cccc(S(=O)(=O)NC3=NCCCCC3)c2)nc2ccccc12	IL1B secr inh -57, TGFb SMAD3 inh 11µM
O=C(Oc1ccc(-c2nnco2)cc1)N(c1ccccc1)c1ccccc1	IL1B secr inh -79
COc1ccc(OC)c(C2C(C(N)=O)=C(C)Nc3nc(-c4cccc(Cl)c4)nn32)c1 (stereo not given)	HT1080 IDH1KD tx inconclusive, IL1B secr inh inconclusive
O=C(CSc1nc(=O)n(Cc2ccco2)c2c1CCC2)Nc1cccc(F)c1	TGFb SMAD3 inh 7.9µM (no result: Giardia kill, HT1080 IDH1KD tx, IL1B secr inh, HT1080-NT tox)
